Whole data set: some 68,000 sequences, median “fluorescence intensity (a.u.)” near 9,100, cut for the highest 2% near 16,000. Only a selection was taken, and the highest values are over-represented in it overall.

OsWRKY34, sequence (Q0JBA9 entry or part of it): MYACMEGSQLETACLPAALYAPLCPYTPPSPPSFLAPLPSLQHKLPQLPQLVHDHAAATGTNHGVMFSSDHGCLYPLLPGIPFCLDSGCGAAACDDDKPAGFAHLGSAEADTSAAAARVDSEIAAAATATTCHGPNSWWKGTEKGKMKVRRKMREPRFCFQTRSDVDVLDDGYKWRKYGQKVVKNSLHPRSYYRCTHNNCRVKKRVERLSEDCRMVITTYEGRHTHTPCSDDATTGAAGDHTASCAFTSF

The target in the test is OsWRKY34 (Oryza sativa, UniProt Q0JBA9 1-250). Description: protein-binding microarray (RPBM); PBS, 2% BSA, 51.3 ng/ul salmon testes DNA, 50 uM zinc acetate, 200 nM TF, 25 C, 1 h; high values mean tight binding. Particulars: protein: recombinant; tags: N-terminal polyhistidine and DsRed monomer fusion (pET32a); label: CyDye5-dUTP incorporated in the synthesized complementary strand; 3' TTTTT single-stranded linker to array surface; dsDNA, one strand shown. The gist of the method:
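A custom Agilent array was converted to double-stranded form by primer extension with Cy5-dUTP and blocked with 2% BSA. Protein at 200 nM in PBS with 2% BSA, salmon testes DNA and 50 µM zinc acetate was applied for 1 h at 25 °C, followed by washing. The proteins were polyhistidine–DsRed N-terminal fusions of transcription factors, expressed in E. coli BL21-CodonPlus and Ni–NTA-purified. The binding signal is per-feature fluorescence intensity (arbitrary units) from an Axon 4000B scanner.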
For the sequence “GCCGAGGGCGCCGCCGGCGTCGTCCGAGCTGTGCCGCGCGCGGAGTCACCTAGTGCAG”, the binding signal is 8640 fluorescence intensity (a.u.).
Regarding “TGGGAGTGTTGTTATTCTCGTGCGCGTTGTGGTTAGTGGGCGGAGTCACCTAGTGCAG”, the binding signal was 9630 fluorescence intensity (a.u.).
As for “CATGTGCTAAAAAGTCAACGGTATCAAACATTTTTAAACGCGGAGTCACCTAGTGCAG”, the binding signal was 15800 fluorescence intensity (a.u.).
Regarding “AAACCATGCGGCGCACGAGCCACTCGCACTCGCACTCGCACGGAGTCACCTAGTGCAG”, the binding signal is 9360 fluorescence intensity (a.u.).
As for “GGGTGGGAGGGAGGGAGTACATGGTAAGGCCATTCAACAGCGGAGTCACCTAGTGCAG”, the binding signal was 20200 fluorescence intensity (a.u.).
As to “GGGGTTTATTATTTTCCCGGGTTAAATTGCCACGTAAGCACGGAGTCACCTAGTGCAG”, the binding signal was 10100 fluorescence intensity (a.u.).
With “CCATATTTTAATGTATGACGCCATTGACTTTTTGTCCAACCGGAGTCACCTAGTGCAG”, the binding signal was 14500 fluorescence intensity (a.u.).
Turning to “ACCATCTTTTAAATCAGACCTCTCACCAATTTTGATATTTCGGAGTCACCTAGTGCAG”, the binding signal was 8230 fluorescence intensity (a.u.).
As to “GTTTGACTTTTTTACTAGTCAAACTTATTTAAGTTTGACCCGGAGTCACCTAGTGCAG”, the binding signal was 17500 fluorescence intensity (a.u.).
In the case of “CCCAAATCCATCCAGCCCGTCGCCGCCCGCCGCCCGCCGCCGGAGTCACCTAGTGCAG” it was 8860 fluorescence intensity (a.u.); in that of “TTAAATATTTGAGGGGTCGATATTTCTGGTATTGGTATTACGGAGTCACCTAGTGCAG”, 10500 fluorescence intensity (a.u.).
Consider “ATTGATATCAAACCGTTTCTTTTGTCATATTCGTCATTTCCGGAGTCACCTAGTGCAG”, for which the binding signal was 17700 fluorescence intensity (a.u.).
Take “GCGATGTCGGTGTGTGGGTGGTGGTATATTTTTCCTTTTTCGGAGTCACCTAGTGCAG”: the binding signal is 18000 fluorescence intensity (a.u.).
Turning to “CTCCGTCCCTCCGTACCAGTTTAAATGCAGCCGTGGATTCCGGAGTCACCTAGTGCAG”, the binding signal is 8360 fluorescence intensity (a.u.).
On to “GAACGGTCAAACATGTGCTAAAAAGTCAACGGTGTCAAACCGGAGTCACCTAGTGCAG”, for which the binding signal is 10100 fluorescence intensity (a.u.).
For “ATCCGATCTCTCTTCTCATTCTCTTCTCTTGGTTTGGGGTCGGAGTCACCTAGTGCAG”, the binding signal was 8220 fluorescence intensity (a.u.).
As to “GTGCTTGTGTGGCGCGTGTGCTTGTCACAGACTCTGCTCCCGGAGTCACCTAGTGCAG”, the binding signal was 8660 fluorescence intensity (a.u.).
Consider “GGTCTGGTTTTATCGGTTTATATGTGTGTGTTTTTTTTGTCGGAGTCACCTAGTGCAG”, for which the binding signal was 33500 fluorescence intensity (a.u.).
Consider “CATTTAGTTTGGGATGGGGTGGTTGATCCGATTTTTTCTGCGGAGTCACCTAGTGCAG”, for which the binding signal is 14700 fluorescence intensity (a.u.).
Take “TTTCTTTGACTCGGTGACTTTGTGAGAGATGTTTTATGCCCGGAGTCACCTAGTGCAG”: the binding signal was 9190 fluorescence intensity (a.u.).
Take “GTTTTGTATGGTTCTCTGGATATATTACTGCCTGTAAATTCGGAGTCACCTAGTGCAG”: the binding signal is 8320 fluorescence intensity (a.u.).
Consider “CCCGGCCGCTCTCTCCGGGTGGGGTGGTGGGTGGCAAGGGCGGAGTCACCTAGTGCAG”, for which the binding signal was 21100 fluorescence intensity (a.u.).
As to “TTGCTTGTTGATTGATTCGTTTTTGTCAATTTTGAAGTTTCGGAGTCACCTAGTGCAG”, the binding signal was 8470 fluorescence intensity (a.u.).
In the case of “ACTAAGTGCGTGATTGTTTCAGATTTGTTTGGGTTGCGGTCGGAGTCACCTAGTGCAG” it was 9410 fluorescence intensity (a.u.); in that of “GATCGTGGAATTAATTCCACCTTAGTTGTTATGGGCGGGTCGGAGTCACCTAGTGCAG”, 11400 fluorescence intensity (a.u.); in that of “AGTTCGGGGTGGTTTAAAGTGTAAAAAAATGTTAATAAAACGGAGTCACCTAGTGCAG”, 8870 fluorescence intensity (a.u.).
Take “CTCTCTCACTCTTCTCCCTCTTCTCACCACCAGACGCCATCGGAGTCACCTAGTGCAG”: the binding signal was 8850 fluorescence intensity (a.u.).
Regarding “ATTACCACTGATGCTGCTTGGTTCGCAATACTTGCTTCTTCGGAGTCACCTAGTGCAG”, the binding signal is 9730 fluorescence intensity (a.u.).
On to “TTACACTTTCTCCTCCATCATGCGCTCATGGCCATCCATTCGGAGTCACCTAGTGCAG”, for which the binding signal is 8320 fluorescence intensity (a.u.).
On to “CTTTGCGTCTCCTCCCCTTTCTAATCCACTTTTTATTTTTCGGAGTCACCTAGTGCAG”, for which the binding signal is 9730 fluorescence intensity (a.u.).
As for “TATTCCTTTCATTGGGTTTGTGCGGGATGGCTGGTTGGTGCGGAGTCACCTAGTGCAG”, the binding signal was 18100 fluorescence intensity (a.u.).
In the case of “GTTGGTTGGTTGGTTGGTTGGCTTCTTCTCGGTTTGTTCGCGGAGTCACCTAGTGCAG” it was 25000 fluorescence intensity (a.u.); in that of “TTCTTCTTGGTGGTGGTGGGGCCTGGAAACTATGTGACTTCGGAGTCACCTAGTGCAG”, 18200 fluorescence intensity (a.u.); in that of “GTGGCGTCAAAGTATTGAGGGCGGGGATGCGGCCACCGTACGGAGTCACCTAGTGCAG”, 8640 fluorescence intensity (a.u.).
“GCACATGTTTGACCATTCATCTTATAAGAAAAAACTTTTGCGGAGTCACCTAGTGCAG”: the binding signal is 8090 fluorescence intensity (a.u.).
In the case of “AATTCATTTGTCTTGGTACGCTGTTGGGGCGTAATAGGGGCGGAGTCACCTAGTGCAG”, the binding signal was 13200 fluorescence intensity (a.u.).
In the case of “TGACTTTTTAGCATATGTTTGACCGTTCGTCTTATTCAAACGGAGTCACCTAGTGCAG” it was 13600 fluorescence intensity (a.u.); in that of “AGAGTTTGGCATACTCCTACGTATCATTGTCGACCTTTAGCGGAGTCACCTAGTGCAG”, 8340 fluorescence intensity (a.u.); in that of “TACCGAACCTTTGGCATATTGACCCTTTTGGCCTTTTATACGGAGTCACCTAGTGCAG”, 12200 fluorescence intensity (a.u.).
The value for “AATCTGTTTTTTGCTTTTTTGCCCTTTTCACGGTTTTTCCCGGAGTCACCTAGTGCAG” was 10800 fluorescence intensity (a.u.).
As to “ACGCCATTGACTTTTTAGCAGATGTTTGACCGTTCGTTTTCGGAGTCACCTAGTGCAG”, the binding signal was 20700 fluorescence intensity (a.u.).
On to “TATTATTATGATGGGTTTGTATATTAAAATTGTCAGTTTGCGGAGTCACCTAGTGCAG”, for which the binding signal was 8110 fluorescence intensity (a.u.).
